{"source": "PubChem BioAssay (NCATS)", "note": "Results filed as inconclusive are left out. Entries that show only a call come without a potency. Calls of active or inactive are those of the source. The call rests on the fitted dose curve; in most records, active means well fitted cell-killing curve with a large enough effect; inconclusive means small, poorly fitted or top-dose-only effect, or effect the other way; inactive means flat fitted curve, though single readings scatter. Potency means the concentration at half of the fitted maximal effect."}
{"system": "HeLa", "assay": "Primary qHTS to identify gynecologic anti-cancer compounds using libraries of approved drugs and bioactive compounds (AID 1345084); further: nearly all actives have a fitted effect of over 55% in size", "settings": "Gynecologic cancer cell panel viability, ATPlite luminescence, 48 h; series mostly up to 57.5 µM", "from_the_text": "National Center for Advancing Translational Sciences [NCATS] Assay Overview: Chemotherapeutic drug responses vary from cancer to cancer and from patient to patient. These variations could be caused by a number of factors including patient genomic background, tumor mutations, tumor heterogeneity, and aspects of drug treatment. Chemotherapeutic drug resistance is also a common issue and can lead to ineffective treatment and patient death. Here we have profiled the cell killing effects of thousands of compounds to characterize the responses in three gynecological cancers, identify cancer-selective compounds, and understand the diversity of responses to these compounds from pan-cancer suppressors to single cell line selective compounds. In this assay, we screened a 7,914 compound drug library that included approved drug and bioactive compounds in six ovarian, three cervical, and […] placental cancer cell lines using the ATPlite assay for cell viability. […] The cervical cancer cell lines included HeLa, Ca Ski, and C-33 A. The placental cancer cell lines included JEG-3. HEK 293T cells were used as the control cell line to determine the selectivity index. ATPlite is a luminescence based assay reliant on the conversion of a luciferase substrate to light in the presence of ATP. As a cytotoxic compound will suppress growth and decrease the number of cells, the concentration of ATP will decrease, and less light signal will be detected in the well.\nAssay Protocol Summary: 1,000 cells in 4 uL of media were dispensed into white, solid bottom 1536-well plates using a Multidrop Combi (Thermo Scientific). The Assay plates were incubated for 16 hours at 37 C with 5% CO2 in assay plates, followed by the addition of 23 nL of DMSO or drug dissolved in DMSO. Each compound was assayed in five concentrations (0.092, 0.46, 2.3, 11.5, and 57.5 uM), using the automated Wako 1536 Pin Tool workstation and incubated at 37 C with 5% CO2 48 hours. 4 uL of ATPlite, the ATP monitoring reagent, was then added to the each well of the assay plates using the Multidrop Combi reagent dispenser followed by incubation for 15 minutes at room temperature. The resulting luminescence was measured using the ViewLux plate reader."}
{"smiles": "Cc1ncc([N+](=O)[O-])n1CCO", "Potency": "inactive"}
{"smiles": "Oc1c(Cl)cc(Cl)c2cccnc12", "Potency": "inactive"}
{"smiles": "CN(C)c1ccc(C(=C2C=CC(=[N+](C)C)C=C2)c2ccc(N(C)C)cc2)cc1", "Potency": "2 µM (active)"}
{"smiles": "COc1ncnc(NS(=O)(=O)c2ccc(N)cc2)c1OC", "Potency": "inactive"}
{"smiles": "O=C(O)c1ccc(-n2nc(-c3ccccc3O)nc2-c2ccccc2O)cc1", "Potency": "inactive"}
{"smiles": "CCCc1cc(C(N)=S)ccn1", "Potency": "inactive"}
{"smiles": "O[C@@H](CNC[C@H](O)[C@H]1CCc2cc(F)ccc2O1)[C@@H]1CCc2cc(F)ccc2O1", "Potency": "inactive"}
{"smiles": "NCCCC(O)(P(=O)(O)O)P(=O)(O)O", "Potency": "inactive"}
{"smiles": "COc1cc([C@@H]2c3cc4c(cc3[C@H](O)[C@H]3COC(=O)[C@H]23)OCO4)cc(OC)c1OC", "Potency": "0.1 µM (active)"}
{"smiles": "CC(C)OC(=O)C(C(=O)OC(C)C)=C1SC=CS1", "Potency": "inactive"}
{"smiles": "CC(C(=O)O)c1ccc2c(c1)CC(=O)c1ccccc1S2", "note": "(stereo not given)", "Potency": "inactive"}
{"smiles": "O=S(=O)(O)CCS", "Potency": "inactive"}
{"smiles": "CNS(=O)(=O)Cc1ccc2[nH]cc(CCN(C)C)c2c1", "Potency": "inactive"}
{"smiles": "O=C(O)c1cn(C2CC2)c2cc(N3CCNCC3)c(F)cc2c1=O", "Potency": "inactive"}
{"smiles": "NC(N)=NC(N)=NCCc1ccccc1", "Potency": "inactive"}
{"smiles": "Cc1oc(=O)oc1CN1CCN(c2cc3c(cc2F)c(=O)c(C(=O)O)c2n3C(C)S2)CC1", "note": "(stereo not given)", "Potency": "inactive"}
{"smiles": "CCOC(=O)c1ccc(OC(=O)CCCCCN=C(N)N)cc1", "Potency": "inactive"}
{"smiles": "COCCCOc1cc(C[C@@H](C[C@H](N)[C@@H](O)C[C@H](C(=O)NCC(C)(C)C(N)=O)C(C)C)C(C)C)ccc1OC", "Potency": "inactive"}
{"smiles": "COC(c1ccccc1)(c1ccccc1)[C@H](Oc1nc(C)cc(C)n1)C(=O)O", "Potency": "inactive"}
{"smiles": "CCC(=O)O[C@]1(C(=O)CCl)[C@@H](C)C[C@H]2[C@@H]3CCC4=CC(=O)C=C[C@]4(C)[C@@]3(F)[C@@H](O)C[C@@]21C", "Potency": "inactive"}
{"smiles": "Cc1ccnc2c1NC(=O)c1cccnc1N2C1CC1", "Potency": "inactive"}
{"smiles": "CC(C)C[C@H](NC(=O)[C@H](CCc1ccccc1)NC(=O)CN1CCOCC1)C(=O)N[C@@H](Cc1ccccc1)C(=O)N[C@@H](CC(C)C)C(=O)[C@@]1(C)CO1", "Potency": "0.794 µM (active)"}
{"smiles": "O=C(O)CSCC(=O)NC1CCSC1=O", "note": "(stereo not given)", "Potency": "inactive"}
{"smiles": "COc1ccc(C(=O)CC(=O)c2ccc(C(C)(C)C)cc2)cc1", "Potency": "inactive"}
{"smiles": "O=P(O)(O)C(O)(Cc1cccnc1)P(=O)(O)O", "Potency": "inactive"}
{"smiles": "Cc1noc(NS(=O)(=O)c2ccc(N)cc2)c1C", "Potency": "inactive"}
{"smiles": "CS(=O)(=O)c1ccc([C@@H](O)[C@@H](CO)NC(=O)C(Cl)Cl)cc1", "Potency": "inactive"}
{"smiles": "Cc1cccc(Nc2ccncc2S(=O)(=O)NC(=O)NC(C)C)c1", "Potency": "inactive"}
{"smiles": "CCOC(=O)[C@H](CCc1ccccc1)N[C@H]1CCc2ccccc2N(CC(=O)O)C1=O", "Potency": "inactive"}
{"smiles": "CCC(=O)O[C@]1(C(=O)SCF)[C@H](C)C[C@H]2[C@@H]3C[C@H](F)C4=CC(=O)C=C[C@]4(C)[C@@]3(F)[C@@H](O)C[C@@]21C", "Potency": "inactive"}
{"smiles": "Cc1nnc(NS(=O)(=O)c2ccc(N)cc2)s1", "Potency": "inactive"}
{"smiles": "CC(N)C12CC3CC(CC(C3)C1)C2", "note": "(stereo not given)", "Potency": "inactive"}
{"smiles": "Nc1nc(F)nc2c1ncn2[C@@H]1O[C@H](CO)[C@@H](O)[C@@H]1O", "Potency": "inactive"}
{"smiles": "CNCC[C@H](Oc1cccc2ccccc12)c1cccs1", "Potency": "inactive"}
{"smiles": "CN1CCCC(n2nc(Cc3ccc(Cl)cc3)c3ccccc3c2=O)CC1", "note": "(stereo not given)", "Potency": "inactive"}
{"smiles": "NC1(c2ccc(-c3nc4ccn5c(=O)[nH]nc5c4cc3-c3ccccc3)cc2)CCC1", "Potency": "inactive"}
{"smiles": "CCCc1nc(C)c2c(=O)[nH]c(-c3cc(S(=O)(=O)N4CCN(CC)CC4)ccc3OCC)nn12", "Potency": "inactive"}
{"smiles": "COc1cc2c(Nc3ccc(Br)cc3F)ncnc2cc1OCC1CCN(C)CC1", "Potency": "inactive"}
{"smiles": "NC(=O)c1cccnc1", "Potency": "inactive"}
{"smiles": "CCn1cc(C(=O)O)c(=O)c2cc(F)c(N3CCNCC3)nc21", "Potency": "inactive"}
